Measurements taken from PubChem BioAssay.
Active and inactive are the calls of the source.

Legend:
[1] = binders of probe aFSTL3 on microarray, primary screen, stem cell growth factor project, biochemical, small-molecule microarray, fluorescence 635/667 (AID 1064); details: higher = more signal;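 note: measures binding of the biotinylated anti-FSTL3 antibody to printed compounds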
[2] = binders from COS7 lysate, DM2A8 probe, primary screen, torsin A project, cell lysate, small-molecule microarray, fluorescence 635/667 (AID 1065); details: higher = more signal, COS7 lysate expressing mutant human TOR1A
[3] = binders of probe aFGF2 on microarray, primary screen, stem cell growth factor project, biochemical, small-molecule microarray, fluorescence 635/667 (AID 1067); details: higher = more signal;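 note: measures binding of biotinylated aFGF2 protein to printed compounds on slides; z-score merges feature fluorescence and signal-to-noise across triplicate slides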
[4] = binders of probe aFGF10 on microarray, primary screen, stem cell growth factor project, biochemical, small-molecule microarray, fluorescence 635/667 (AID 1071); details: higher = more signal;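 note: score merges 667 nm spot intensity and signal to noise from triplicate slides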
[5] = molecular target: Neurogenic locus notch homolog protein 2 (Homo sapiens) (UniProt Q04721); test: Notch2 binders on small-molecule microarrays, primary screen, biochemical, small-molecule microarray, 635 nm fluorescence, stem cell growth factors (AID 1073); details: Notch2 binding, higher = more signal
[6] = molecular target: Pro-neuregulin-1, membrane-bound isoform (Homo sapiens) (UniProt Q02297); test: NRG1 binders on small-molecule microarrays, primary screen, psychiatric disease protein project, biochemical, small-molecule microarray, fluorescence 635/667 (AID 1075); details: NRG1 binding, 635 nm fluorescence, higher = more signal;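 note: score combines 667 nm spot fluorescence with signal to noise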
Pro-neuregulin-1, membrane-bound isoform (Homo sapiens), sequence (Q02297 whole entry, looked up, the tested form may be a part, canonical isoform): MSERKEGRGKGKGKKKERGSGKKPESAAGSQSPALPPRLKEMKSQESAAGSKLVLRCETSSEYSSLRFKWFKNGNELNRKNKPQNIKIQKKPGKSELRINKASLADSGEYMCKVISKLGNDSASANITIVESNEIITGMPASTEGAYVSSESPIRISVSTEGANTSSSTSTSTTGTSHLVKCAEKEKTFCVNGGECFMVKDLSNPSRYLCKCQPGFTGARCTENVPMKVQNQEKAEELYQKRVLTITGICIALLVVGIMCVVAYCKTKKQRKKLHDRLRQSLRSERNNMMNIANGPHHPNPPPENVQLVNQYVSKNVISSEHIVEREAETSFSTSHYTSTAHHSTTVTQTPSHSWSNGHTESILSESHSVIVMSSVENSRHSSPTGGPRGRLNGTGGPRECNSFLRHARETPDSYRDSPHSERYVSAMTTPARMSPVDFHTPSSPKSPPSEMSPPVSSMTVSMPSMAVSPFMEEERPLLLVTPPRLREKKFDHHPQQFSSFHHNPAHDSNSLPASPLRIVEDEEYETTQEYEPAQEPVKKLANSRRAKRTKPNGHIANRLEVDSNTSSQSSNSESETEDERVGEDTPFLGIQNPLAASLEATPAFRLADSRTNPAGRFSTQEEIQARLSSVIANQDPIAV

[7] = tested on: Neuregulin-1 EGF-like domain; test: binders of neuregulin-1 EGF-like domain, primary screen, biochemical, small-molecule microarray, 635 nm fluorescence (AID 1081); details: small-molecule microarray binding, higher = more signal;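 note: binding of the protein to compounds printed on small-molecule microarray slides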
[8] = FRG1 promoter luciferase signal modulators, primary screen, FRG1 inhibition for FSHD, cell-based, C2C12 myotubes, firefly/Renilla luciferase, luminescence (AID 1084); details: higher = more signal, called active from +8 up or from −8 down
[9] = binders of probe aFST on microarray, primary screen, stem cell growth factor project, biochemical, small-molecule microarray, fluorescence 635/667 (AID 1086); details: higher = more signal;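 note: score merges 667 nm fluorescence with signal-to-noise of each printed compound spot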
[10] = binders of probe aHhip on microarray, primary screen, stem cell growth factor project, biochemical, small-molecule microarray, fluorescence 635/667 (AID 1087); details: higher = more signal;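 note: score merges spot fluorescence at 667nm with spot signal to noise ratio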
[11] = tested on: PRMT1 (protein arginine N-methyltransferase 1); test: PRMT1 binders on small-molecule microarrays, primary screen, biochemical, small-molecule microarray, 635 nm fluorescence (AID 1088); details: small-molecule microarray binding, higher = more signal;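 note: binding of Prmt1 protein to compounds spotted on small-molecule microarray slides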
[12] = yeast growth modulation, basal conditions, primary screen, YJM789 clinical isolate, OD600, 24 h (AID 1089);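 note: growth of clinical yeast isolate S. cerevisiae YJM 789 seeded 1000 cells per well; test concentration not given here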; details: S. cerevisiae YJM789 growth, higher = more signal, called active from +8 up or from −8 down
[13] = fission yeast growth modulation, primary screen, strain 972, OD600, 24 h, no modulator (AID 1090);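 note: basal condition with compound alone and no growth modifier present; test concentration not given here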; details: S. pombe 972 growth, higher = more signal, called active from +8 up or from −8 down
[14] = S. cerevisiae growth modulation with rapamycin, primary screen, strain BY4716, OD600, 96 h (AID 1091); details: higher = more signal, called active from +8 up or from −8 down; note: test concentration not given here
[15] = molecular target: Torsin-1A-interacting protein 2 (Homo sapiens) (UniProt Q8NFQ8); test: LULL1 binders on small-molecule microarray, primary screen, cell lysate, human LULL1 lysate, 635/667 nm fluorescence (AID 1092); details: hLULL1 lysate binding, 635 nm fluorescence, higher = more signal;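 note: probe is lysate of COS7 cells overexpressing human LULL1; score merges per-feature 667 nm fluorescence with signal-to-noise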
Torsin-1A-interacting protein 2 (Homo sapiens), sequence (Q8NFQ8 whole entry, looked up): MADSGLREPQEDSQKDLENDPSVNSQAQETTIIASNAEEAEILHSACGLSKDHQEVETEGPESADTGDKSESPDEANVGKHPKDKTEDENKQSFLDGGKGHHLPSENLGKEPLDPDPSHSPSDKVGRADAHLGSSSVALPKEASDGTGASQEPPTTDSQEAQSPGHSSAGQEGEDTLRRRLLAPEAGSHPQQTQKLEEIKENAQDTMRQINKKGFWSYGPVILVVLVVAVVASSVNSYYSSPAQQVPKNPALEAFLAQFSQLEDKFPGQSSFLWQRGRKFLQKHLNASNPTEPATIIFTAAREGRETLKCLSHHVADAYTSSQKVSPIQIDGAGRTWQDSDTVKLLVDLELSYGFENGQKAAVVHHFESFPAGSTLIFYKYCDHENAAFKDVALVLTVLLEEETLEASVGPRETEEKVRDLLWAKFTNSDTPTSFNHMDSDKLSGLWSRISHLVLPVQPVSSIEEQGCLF

[16] = E. coli growth modulation, two-sided OD650, primary screen, E. coli filamentation project, strain DRC41, 24 h (AID 1093); details: OD650, 24 h, higher = more signal, called active from +8 up or from −8 down;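 note: MC1000 strain lacking acrAB efflux and sulA so SOS filamentation is blocked; test concentration not given here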
[17] = small-molecule microarray binders of probe aLefty2, primary screen, biochemical, biotinylated probe, 635/667 nm fluorescence (AID 1094); details: higher = more signal;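 note: score merges spot fluorescence near 667 nm with spot signal-to-noise ratio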
[18] = tested on: Noggin (protein binding on small-molecule microarray); test: Noggin binders on small-molecule microarray, primary screen, biochemical, 635/667 nm fluorescence (AID 1095); details: 635 nm fluorescence, higher = more signal;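 note: score merges 667 nm feature fluorescence with signal to noise over triplicate slides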
[19] = molecular target: Neurogenic locus notch homolog protein 3 (Homo sapiens) (UniProt Q9UM47); test: NOTCH3 binders on small-molecule microarray, primary screen, biochemical, 635/667 nm fluorescence (AID 1096); details: NOTCH3 binding, 635 nm fluorescence, higher = more signal
Neurogenic locus notch homolog protein 3 (Homo sapiens), sequence (Q9UM47 whole entry, looked up): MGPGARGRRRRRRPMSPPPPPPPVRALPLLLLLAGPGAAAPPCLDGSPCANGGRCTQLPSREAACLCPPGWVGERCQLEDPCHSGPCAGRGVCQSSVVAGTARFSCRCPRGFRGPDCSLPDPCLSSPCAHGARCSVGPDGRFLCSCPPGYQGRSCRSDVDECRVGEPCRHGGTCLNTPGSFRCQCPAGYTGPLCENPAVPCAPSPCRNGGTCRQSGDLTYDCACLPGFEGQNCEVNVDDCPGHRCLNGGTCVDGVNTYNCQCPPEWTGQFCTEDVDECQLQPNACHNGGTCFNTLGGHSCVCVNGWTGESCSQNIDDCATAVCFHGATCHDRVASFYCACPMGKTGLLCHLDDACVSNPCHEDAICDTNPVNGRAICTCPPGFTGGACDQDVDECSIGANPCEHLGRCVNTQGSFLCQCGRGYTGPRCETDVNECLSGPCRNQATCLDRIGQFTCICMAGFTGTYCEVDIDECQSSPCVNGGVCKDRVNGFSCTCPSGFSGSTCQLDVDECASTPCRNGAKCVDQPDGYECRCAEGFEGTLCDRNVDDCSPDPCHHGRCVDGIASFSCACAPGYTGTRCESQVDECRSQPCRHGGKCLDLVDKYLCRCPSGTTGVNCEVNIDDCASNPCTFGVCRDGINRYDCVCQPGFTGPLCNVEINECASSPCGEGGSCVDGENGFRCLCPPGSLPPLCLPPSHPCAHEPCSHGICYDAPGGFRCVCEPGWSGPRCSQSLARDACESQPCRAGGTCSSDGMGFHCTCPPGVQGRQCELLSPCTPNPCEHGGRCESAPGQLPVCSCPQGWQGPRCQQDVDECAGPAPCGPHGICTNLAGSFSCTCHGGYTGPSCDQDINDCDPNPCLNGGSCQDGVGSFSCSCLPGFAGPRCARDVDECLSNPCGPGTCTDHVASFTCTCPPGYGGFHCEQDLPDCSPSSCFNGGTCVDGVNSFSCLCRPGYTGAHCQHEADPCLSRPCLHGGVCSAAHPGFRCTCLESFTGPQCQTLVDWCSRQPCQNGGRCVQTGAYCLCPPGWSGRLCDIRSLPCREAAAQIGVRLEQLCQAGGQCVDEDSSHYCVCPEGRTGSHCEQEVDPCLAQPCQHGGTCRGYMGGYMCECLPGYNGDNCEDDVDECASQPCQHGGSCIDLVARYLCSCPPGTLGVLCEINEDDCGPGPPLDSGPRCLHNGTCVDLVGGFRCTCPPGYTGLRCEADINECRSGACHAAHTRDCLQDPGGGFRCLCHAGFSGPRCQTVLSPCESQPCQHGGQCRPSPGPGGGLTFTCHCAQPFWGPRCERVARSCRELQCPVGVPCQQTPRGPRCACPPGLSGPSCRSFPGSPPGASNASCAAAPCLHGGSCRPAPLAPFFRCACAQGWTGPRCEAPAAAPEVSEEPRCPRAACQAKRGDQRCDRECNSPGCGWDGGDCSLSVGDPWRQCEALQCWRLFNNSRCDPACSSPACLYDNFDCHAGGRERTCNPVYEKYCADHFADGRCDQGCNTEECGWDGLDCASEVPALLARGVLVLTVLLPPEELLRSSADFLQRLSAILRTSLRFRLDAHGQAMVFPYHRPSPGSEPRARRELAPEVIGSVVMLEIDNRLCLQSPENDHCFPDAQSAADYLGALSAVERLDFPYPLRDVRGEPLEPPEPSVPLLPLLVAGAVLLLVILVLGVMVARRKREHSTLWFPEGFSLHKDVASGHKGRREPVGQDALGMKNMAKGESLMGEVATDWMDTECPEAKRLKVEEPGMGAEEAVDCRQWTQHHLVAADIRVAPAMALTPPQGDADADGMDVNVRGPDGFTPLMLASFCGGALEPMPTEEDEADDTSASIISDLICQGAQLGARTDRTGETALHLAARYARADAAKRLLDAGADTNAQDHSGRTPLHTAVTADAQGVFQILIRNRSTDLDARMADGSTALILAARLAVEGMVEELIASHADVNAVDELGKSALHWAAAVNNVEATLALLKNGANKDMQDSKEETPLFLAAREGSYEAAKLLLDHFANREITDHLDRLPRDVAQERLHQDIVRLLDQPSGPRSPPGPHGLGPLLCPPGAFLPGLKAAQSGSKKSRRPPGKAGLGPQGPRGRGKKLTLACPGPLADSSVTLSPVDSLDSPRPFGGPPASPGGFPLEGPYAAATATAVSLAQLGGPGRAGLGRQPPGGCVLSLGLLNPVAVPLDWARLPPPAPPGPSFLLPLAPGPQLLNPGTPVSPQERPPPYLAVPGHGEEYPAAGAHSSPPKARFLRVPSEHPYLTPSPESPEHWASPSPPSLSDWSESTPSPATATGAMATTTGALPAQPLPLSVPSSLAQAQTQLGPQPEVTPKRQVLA

[20] = small-molecule microarray binders of probe aEGFR, primary screen, biochemical, biotinylated probe, 635/667 nm fluorescence (AID 1097); details: higher = more signal;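 note: probe is a biotinylated anti-EGFR antibody binding compounds printed on slides; score combines fluorescence near 667 nm and signal to noise of each spot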

Row | Compound | composite z-score [1] | composite z-score [2] | composite z-score [3] | composite z-score [4] | composite z-score [5] | composite z-score [6] | composite z-score [7] | z-score [8] | composite z-score [9] | composite z-score [10] | composite z-score [11] | z-score [12] | z-score [13] | z-score [14] | composite z-score [15] | z-score [16] | composite z-score [17] | composite z-score [18] | composite z-score [19] | composite z-score [20]
1 | CCCC=C(CCC)[C@@H](NC(=O)c1ccc(C(=O)OC)cc1)c1ccc(C(=O)OC)cc1 | 0.0362 | -0.312 | 0.355 | -0.327 | 0.423 | 0.203 | -0.166 | 1.24 (inactive) | 0.484 | 2.54 | 0.0599 | 0.57 (inactive) | 0.311 (inactive) | 0.182 (inactive) | 2.85 | -1.29 (inactive) | 0.177 | 0.294 | 0.251 | 0.0173
2 | CC(C)c1ccc(NN2C(C(O)C3=C[C@H]4C[C@@H](C3)C4(C)C)C=CC3C(=O)N(c4ccccc4)C(=O)C32)cc1 (stereo not given in full) | 0.481 | 0.357 | 0.0301 | 0.605 | 1.16 | 1.74 | 0.885 | -1.01 (inactive) | 0.907 | -0.302 | 1.32 | 0.191 (inactive) | -0.0249 (inactive) | 0.264 (inactive) | 2.6 | -0.661 (inactive) | 0.363 | 0.501 | 1.08 | 0.114
3 | CC(C)C[C@@H]1NC(=O)[C@H]2C[C@@H](C(=O)O)[C@@H](c3cccc(OCCO)c3)N2C1=O | 0.885 | 1.76 | -0.083 | -0.0367 | -0.26 | 1.61 | 1.48 | 7.43 (inactive) | 0.108 | 0.129 | 0.779 | 0.395 (inactive) | -0.907 (inactive) | -0.529 (inactive) | 2.06 | 0.767 (inactive) | 0.276 | 0.492 | 0.632 | 0.0588
4 | C=C(C)C1CN([C@H](CO)c2ccccc2)C(=O)/C1=C\c1ccccc1 (stereo not given in full) | -0.511 | 0.188 | -0.111 | 0.305 | -0.0443 | 0.049 | 0.465 | -1.39 (inactive) | 0.173 | -0.174 | 0.464 | -0.334 (inactive) | -3.2 (inactive) | -0.481 (inactive) | -0.302 | 1.82 (inactive) | -0.0931 | 0.467 | 0.0584 | -0.167
5 | O=C1O[C@H](c2ccccc2)[C@H](c2ccccc2)N2[C@H]1[C@@H](C(=O)N1CCCCCCC1)[C@]1(C(=O)Nc3ccc(C#CCCO)cc31)[C@H]2c1ccc(O)cc1 | 3.79 | 2.62 | 0.978 | 1.4 | 1.79 | 2.79 | 1.42 | -1.1 (inactive) | 3.34 | 1.7 | 1.54 | 0.6 (inactive) | -0.36 (inactive) | 1.45 (inactive) | 5.04 | 2.08 (inactive) | 1.78 | 0.731 | 1.02 | 1.38
6 | Cc1ccc(S[C@]2(C(=O)NC3CC3)CC(=O)N(C3Cc4ccccc4C3)[C@@H]2c2ccc(CO)cc2I)cc1 | 0.851 | -0.1 | -0.133 | -0.0222 | -0.603 | 0.996 | 0.381 | -2.24 (inactive) | -0.228 | -0.286 | 0.198 | -0.192 (inactive) | -2.85 (inactive) | 3.27 (inactive) | 1.67 | 0.844 (inactive) | -0.0771 | -0.992 | -0.847 | -0.269
7 | COCCCNC(=O)[C@@]1(Cc2ccccc2I)c2ccccc2C(=O)N(Cc2ccccc2OC)[C@H]1c1ccc(CO)cc1 | 0.841 | 0.32 | 0.096 | 0.655 | -1.09 | 1.3 | 1.3 | -2.86 (inactive) | -0.523 | -0.195 | 1.56 | 0.634 (inactive) | 0.248 (inactive) | 1.07 (inactive) | 2.77 | 0.62 (inactive) | -0.142 | -1.22 | -0.625 | -0.331
8 | O=C(CS)NCCCCCCNC(=O)[C@H]1C[C@H]2C(=O)NCC(=O)N2[C@H]1c1cccc(OCCO)c1 | -0.0511 | 0.0436 | -0.0488 | 0.22 | 0.166 | 1.36 | 1.36 | 0.525 (inactive) | 0.0909 | 0.0024 | 0.863 | -0.573 (inactive) | -0.372 (inactive) | 0.585 (inactive) | 2.47 | 1.25 (inactive) | 0.0657 | 0.6 | 0.471 | -0.0612
9 | C=CCOC(=O)[C@H]1[C@@H]2C(=O)O[C@@H](c3ccccc3)[C@@H](c3ccccc3)N2[C@@H](c2ccc(OCCOC(=O)[C@H]3C[C@H]4C(=O)NCC(=O)N4[C@H]3c3ccc(O)cc3)cc2)[C@]12C(=O)Nc1ccccc12 | 0.924 | 0.933 | -0.0355 | 0.738 | 1.2 | 1.57 | 1.33 | 0.575 (inactive) | 0.389 | 0.49 | 1.48 | 1.71 (inactive) | 1.61 (inactive) | 4.1 (inactive) | 2.58 | -0.0665 (inactive) | 0.0337 | 1.22 | 1.09 | 0.0656
10 | O=C1N(Cc2ccccc2)Cc2ccccc2C[C@@]12COC(c1ccc(OCCCO)cc1)=N2 | 1.18 | 0.455 | -0.0428 | -0.0784 | -0.0568 | 0.605 | 1.21 | -1.58 (inactive) | 0.419 | 0.369 | 1.38 | 1.92 (inactive) | -1.05 (inactive) | 6.73 (inactive) | 1.79 | 0.615 (inactive) | 0.363 | 0.0489 | 0.117 | -0.0315
